According to PubChem BioAssay AID1159580 (chemical genetic matrix, 2015):
The campaign covered roughly 5,500 compounds. About 2,000 (36%) were called active. About 18% were inconclusive and are not listed. The list shows a part of the results. Unmarked numbers belong to inactive results. Rule as the data show it: active = normalized growth mostly below about 0.91 (no sharp cut-off); inconclusive = no clear call, values can overlap the other calls; inactive = mostly above about 0.92.

Assay: chemical genetic growth profiling, strain panel (AID 1159580);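 also: tested at 20 µM; growth read once vehicle control cultures reached saturation at 30 °C; 1 = growth at the plate median or of vehicle wells; lower values mean less growth of the strain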
Conditions: S. cerevisiae deletion strains, growth OD

In the case of COc1ccc(/C=C/c2cc(O)cc(O)c2)cc1, the normalized growth (locus YJR043C, strain POL32, hits give low values) is reported as 0.788 (active), the normalized growth (locus YJR066W, strain TOR1, hits give low values) is reported as 0.995 and the normalized growth (locus YKL009W, strain mrt4, hits give low values) is reported as 0.87 (active). The normalized growth (locus YKL068W, hits give low values) was 0.982, the normalized growth (locus YKL085W, strain MDH1 (second series), hits give low values) was 0.946 and the normalized growth (locus YKL085W, strain MDH1, hits give low values) was 0.946. The normalized growth (locus YKL160W, strain elf1, hits give low values) was 0.996, the normalized growth (locus YKR001C, strain vps1, hits give low values) was 0.608 (active) and the normalized growth (locus YKR026C, strain gcn3, hits give low values) was 1. The normalized growth (locus YKR091W, strain srl3, hits give low values) was 1, the normalized growth (locus YLL001W, strain dnm1, hits give low values) was 0.997 and the normalized growth (locus YLL026W, hits give low values) was 1.01. The normalized growth (locus YLL041C, strain sdh2, hits give low values) was 1.01, the normalized growth (locus YLR027C, strain aat2, hits give low values) was 1 and the normalized growth (locus YLR039C, strain RIC1, hits give low values) was 0.815. The normalized growth (locus YLR058C, strain SHM2, hits give low values) was 0.931, the normalized growth (locus YLR102C, strain apc9, hits give low values) was 0.966 and the normalized growth (locus YLR113W, strain HOG1, hits give low values) was 0.966. For the same compound, the normalized growth (locus YLR221C, strain rsa3, hits give low values) was 0.999, the normalized growth (locus YLR258W, strain gsy2, hits give low values) was 0.996 and the normalized growth (locus YLR262C, strain YPT6 (second series), hits give low values) was 0.991. The normalized growth (locus YLR262C, strain YPT6, hits give low values) was 0.686, the normalized growth (locus YLR268W, strain sec22, hits give low values) was 0.872 (active) and the normalized growth (locus YLR320W, strain mms22, hits give low values) was 0.991. For the same compound, the normalized growth (locus YLR330W, strain CHS5, hits give low values) was 0.84 (active), the normalized growth (locus YLR342W, strain FKS1 (second series), hits give low values) was 0.785 (active) and the normalized growth (locus YLR342W, strain FKS1, hits give low values) was 1. For the same compound, the normalized growth (locus YLR357W, strain rsc2, hits give low values) was 0.95, the normalized growth (locus YLR370C, strain arc18, hits give low values) was 1.01 and the normalized growth (locus YLR371W, strain rom2, hits give low values) was 0.793 (active). For the same compound, the normalized growth (locus YLR384C, strain iki3, hits give low values) was 1.01, the normalized growth (locus YLR418C, strain cdc73, hits give low values) was 0.583 (active) and the normalized growth (locus YML016C, strain PPZ1, hits give low values) was 0.964. The normalized growth (locus YML032C, strain rad52, hits give low values) was 0.886 (active), the normalized growth (locus YML120C, strain ndi1, hits give low values) was 0.997 and the normalized growth (locus YML124C, strain tub3, hits give low values) was 0.972. It also gave a normalized growth (locus YMR058W, strain fet3, hits give low values) of 1, a normalized growth (locus YMR078C, strain ctf18, hits give low values) of 0.967 and a normalized growth (locus YMR125W, strain sto1, hits give low values) of 1.01. For the same compound, the normalized growth (locus YMR129W, hits give low values) was 1.01, the normalized growth (locus YMR205C, strain PFK2, hits give low values) was 0.995 and the normalized growth (locus YMR223W, strain ubp8, hits give low values) was 0.89 (active). For the same compound, the normalized growth (locus YMR231W, strain pep5, hits give low values) was 0.992, the normalized growth (locus YMR263W, strain SAP30, hits give low values) was 0.883 (active) and the normalized growth (locus YMR307W, strain GAS1, hits give low values) was 0.663. For the same compound, the normalized growth (locus YNL067W, strain RPL9B, hits give low values) was 0.908, the normalized growth (locus YNL071W, strain lat1, hits give low values) was 1 and the normalized growth (locus YNL153C, strain GIM3, hits give low values) was 0.931. The normalized growth (locus YNL183C, strain NPR1, hits give low values) was 0.977, the normalized growth (locus YNL209W, strain ssb2, hits give low values) was 1.01 and the normalized growth (locus YNL233W, strain BNI4, hits give low values) was 0.823 (active). The normalized growth (locus YNL248C, strain rpa49, hits give low values) was 0.999, the normalized growth (locus YNL250W, strain rad50, hits give low values) was 0.961 and the normalized growth (locus YNL271C, strain bni1, hits give low values) was 0.945. For the same compound, the normalized growth (locus YNL298W, strain CLA4, hits give low values) was 0.928, the normalized growth (locus YNL307C, strain MCK1, hits give low values) was 0.857 (active) and the normalized growth (locus YNL322C, strain KRE1 (second series), hits give low values) was 1.01. The normalized growth (locus YNL322C, strain KRE1, hits give low values) was 0.945, the normalized growth (locus YNR049C, strain mso1, hits give low values) was 1.02 and the normalized growth (locus YNR052C, strain pop2, hits give low values) was 0.914 (active). For the same compound, the normalized growth (locus YOL012C, strain htz1) was 0.771, the normalized growth (locus YOL147C, strain pex11, hits give low values) was 0.868 (active) and the normalized growth (locus YOR001W, strain rrp6, hits give low values) was 1. It also gave a normalized growth (locus YOR061W, strain CKA2, hits give low values) of 0.941, a normalized growth (locus YOR069W, strain VPS5, hits give low values) of 0.927 and a normalized growth (locus YOR070C, strain gyp1, hits give low values) of 1. For the same compound, the normalized growth (locus YOR080W, strain dia2, hits give low values) was 1, the normalized growth (locus YOR083W, strain WHI5, hits give low values) was 0.994 and the normalized growth (locus YOR106W, strain vam3, hits give low values) was 0.956. For the same compound, the normalized growth (locus YOR136W, strain idh2, hits give low values) was 0.936, the normalized growth (locus YOR144C, strain elg1, hits give low values) was 0.932 (active) and the normalized growth (locus YOR184W, strain ser1, hits give low values) was 0.623 (active). For the same compound, the normalized growth (locus YOR231W, strain MKK1, hits give low values) was 0.991, the normalized growth (locus YOR265W, strain rbl2, hits give low values) was 1.02 and the normalized growth (locus YOR270C, strain vph1, hits give low values) was 0.998. It also gave a normalized growth (locus YOR290C, strain snf2, hits give low values) of 0.995, a normalized growth (locus YOR316C, strain cot1, hits give low values) of 0.961 and a normalized growth (locus YPL051W, strain arl3, hits give low values) of 0.973. The normalized growth (locus YPL078C, strain atp4, hits give low values) was 0.998, the normalized growth (locus YPL106C, strain sse1, hits give low values) was 0.996 and the normalized growth (locus YPL240C, strain hsp82, hits give low values) was 1.01. It also gave a normalized growth (locus YPL241C, strain CIN2, hits give low values) of 0.973, a normalized growth (locus YPL256C, strain CLN2, hits give low values) of 1.05 and a normalized growth (locus YPR119W, strain clb2, hits give low values) of 0.964. The normalized growth (locus YPR141C, strain kar3, hits give low values) was 0.977, the normalized growth (locus YPR163C, strain tif3, hits give low values) was 0.842 (active) and the normalized growth (locus YPR167C, strain met16, hits give low values) was 0.969. The normalized growth (strain wtn01, hits give low values) was 0.838 (active).
